Measured values reported in PubChem BioAssay.
Where “and” joins values, the source holds several entries; their conditions need not be identical. Identical values can stand only once. Calls of active or inactive are those of the source.

The compounds below were run against NADPH oxidase 4 (Homo sapiens) (UniProt Q9NPH5) (assay: NOX4-dependent H2O2 signal modulators, primary screen, NOX inhibitor project, cell-based, HEK293-NOX4, tetracycline-induced, Amplex Red fluorescence (AID 1160)). Details: 45 min, higher = more signal, called active from +8 up or from −8 down.
Chain of NADPH oxidase 4 (Homo sapiens) (Q9NPH5 whole entry, looked up): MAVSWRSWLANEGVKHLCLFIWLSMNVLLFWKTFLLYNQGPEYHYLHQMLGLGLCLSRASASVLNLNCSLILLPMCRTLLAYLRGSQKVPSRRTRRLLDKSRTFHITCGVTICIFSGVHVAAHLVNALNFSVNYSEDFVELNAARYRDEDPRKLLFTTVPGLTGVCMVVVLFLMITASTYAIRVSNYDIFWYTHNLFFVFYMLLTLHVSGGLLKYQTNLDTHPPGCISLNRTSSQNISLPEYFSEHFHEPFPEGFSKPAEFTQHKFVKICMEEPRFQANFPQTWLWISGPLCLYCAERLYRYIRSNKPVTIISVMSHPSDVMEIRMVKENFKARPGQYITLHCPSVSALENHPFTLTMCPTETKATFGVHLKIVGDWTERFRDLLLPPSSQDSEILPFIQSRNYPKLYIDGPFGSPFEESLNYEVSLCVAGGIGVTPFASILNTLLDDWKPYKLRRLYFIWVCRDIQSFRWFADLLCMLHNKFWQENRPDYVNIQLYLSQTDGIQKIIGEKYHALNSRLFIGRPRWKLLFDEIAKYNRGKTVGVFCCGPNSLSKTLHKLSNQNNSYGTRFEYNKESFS
`C=CCN(C(=O)C1N(c2c(Cl)cccc2CO)C(=O)C2C(C(=O)O)C3C=CC21O3)C(C)(C)C` (centres undefined) was tested, and the z-score was -0.288 (inactive) and -0.645 (inactive). In the case of `O=C1C[C@]2(c3ccc([N+](=O)[O-])cc3)C(=O)N(Cc3ccccc3)c3cc(CO)ccc3[C@H]2N1C1CCCCC1`, the z-score is reported as 0.644 (inactive) and -1.56 (inactive). With `C[C@@H](ON=C1[C@H]2CCn3c(=O)n(-c4ccccc4)c(=O)n3[C@H]2[C@H](O)[C@@H]2O[C@H]12)c1cn([C@H](CO)Cc2ccccc2)nn1` the z-score was -0.268 (inactive). In the case of `C=CCN(CCCC)C(=O)C1N(C(C)(C)CO)C(=O)C2C(C(=O)O)C3C=CC21O3` (centres undefined), the z-score is reported as 0.0887 (inactive) and -0.0844 (inactive). With `COC(=O)[C@@]1(Cc2ccccc2)[C@H]2c3cc(C(=O)N(C)C)n(C[C@H](O)CO)c3C[C@H]2CN1C(=O)c1ccccc1` the z-score was -3.17 (inactive) and -0.539 (inactive). `C[C@@H]1CN2[C@@H](CC[C@@H](C)[C@@H]2c2ccc(Br)cc2)C(=O)O1` was tested, and the z-score was -1 (inactive) and 0.168 (inactive). With `COC(=O)C1=C(C)N(Cc2ccccc2)[C@]23O[C@](C(=O)OC)(C(=O)N2[C@@H]1c1ccccc1)[C@@H](C(=O)OC)[C@H]3C(=O)OC` the z-score was -1.42 (inactive) and -0.0445 (inactive). In the case of `C=CCN(Cc1ccccc1)C(=O)C1N(c2ccc(CCO)cc2)C(=O)C2C(C(=O)O)C3C=CC21O3` (centres undefined), the z-score is reported as -1.13 (inactive) and -0.149 (inactive). `CCOC(=O)C[C@H]1[C@H](OC(=O)c2ccccc2-c2ccccc2)[C@@H](NC(=O)Cc2ccc(OC)cc2)c2cc(OCCCO)ccc2N1C(=O)c1ccc2ccccc2n1` was tested, and the z-score was 0.946 (inactive) and 0.859 (inactive). With `CC(C)CCN1CCc2nc(-c3ccccc3)c3c(c2C1)CO[C@@H](C)C3` the z-score was 0.461 (inactive). In the case of `CCOC(=O)[C@@H]1CC=C2CC1C(=O)N1CCC[C@@H]1[C@H]2O[Si](C)(C)C(C)(C)C` (some centres undefined), the z-score is reported as 1.2 (inactive) and -0.116 (inactive). For `COC(=O)[C@@]1(Cc2ccc(OC)cc2)[C@H]2c3cc(C(=O)N(C)C)n(Cc4ccc(O)c(OC)c4)c3C[C@H]2CN1C(=O)c1ccccc1`, the z-score was -6.68 (inactive) and 1.16 (inactive). `CO[C@H]1COC(=O)CC=C[C@H](C)[C@H](OC)COC(=O)[C@@H](C)COC(=O)CC=C[C@@H]1C` was tested, and the z-score was 0.201 (inactive) and 0.589 (inactive). `CCOC(=O)C[C@H]1[C@H](OC(=O)c2ccccc2-c2ccccc2)[C@@H](NC(=O)c2ccccc2)c2cc(OCCCO)ccc2N1C(=O)c1ccc2ccccc2n1` was tested, and the z-score was 0.848 (inactive) and 0.921 (inactive). In the case of `C=CCN(CCCC)C(=O)C1N(c2c(Cl)cccc2CO)C(=O)C2C(C(=O)O)C3C=CC21O3` (centres undefined), the z-score is reported as -0.381 (inactive) and -0.863 (inactive).

The compounds below were run against NADPH oxidase 5 (Homo sapiens) (UniProt Q96PH1) (assay: NOX5-dependent H2O2 signal modulators, primary screen, NOX inhibitor project, cell-based, HEK293-NOX5, Amplex Red fluorescence (AID 1161)). Details: HEK293-NOX5, ionomycin, 45 min, higher = more signal.
Chain of NADPH oxidase 5 (Homo sapiens) (Q96PH1 whole entry, looked up): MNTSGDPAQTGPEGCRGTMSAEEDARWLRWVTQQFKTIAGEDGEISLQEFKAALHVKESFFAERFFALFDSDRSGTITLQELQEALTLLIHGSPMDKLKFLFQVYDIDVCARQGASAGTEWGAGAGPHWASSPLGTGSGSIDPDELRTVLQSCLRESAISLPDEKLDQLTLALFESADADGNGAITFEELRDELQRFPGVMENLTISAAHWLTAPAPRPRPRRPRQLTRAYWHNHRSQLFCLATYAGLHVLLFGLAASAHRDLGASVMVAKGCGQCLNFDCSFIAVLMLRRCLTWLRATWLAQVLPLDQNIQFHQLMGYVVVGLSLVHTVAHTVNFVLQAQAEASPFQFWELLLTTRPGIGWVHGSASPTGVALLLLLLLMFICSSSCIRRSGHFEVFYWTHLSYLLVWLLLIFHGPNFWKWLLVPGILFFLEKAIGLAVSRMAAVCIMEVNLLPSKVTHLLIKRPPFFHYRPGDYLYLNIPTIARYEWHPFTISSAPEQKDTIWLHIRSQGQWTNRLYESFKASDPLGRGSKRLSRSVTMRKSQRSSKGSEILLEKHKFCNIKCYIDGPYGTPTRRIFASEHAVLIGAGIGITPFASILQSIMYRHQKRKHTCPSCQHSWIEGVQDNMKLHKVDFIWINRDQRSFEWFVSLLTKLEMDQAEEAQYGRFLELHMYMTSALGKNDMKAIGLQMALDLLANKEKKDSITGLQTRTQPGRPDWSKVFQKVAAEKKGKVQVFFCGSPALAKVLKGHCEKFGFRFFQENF
With `CC(CO)N1C(=O)[C@@H]2C3C(=O)OCCC=C[C@H]3OC23C=CCN(c2ccc(Cl)cc2)C(=O)[C@@H]13` (some centres undefined) the z-score was 2.46 and 2.5. `CCOC(=O)NN=C1C[C@@H](O)[C@@H](O)[C@@H]2[C@@H]3C(=O)N(Cc4ccc5c(c4)OCO5)C(=O)[C@@H]3CC[C@@H]12` gave a z-score of 0.175. In the case of `C=CCN(C(=O)C(c1cccs1)N(C(=O)/C=C\C(=O)O)c1ccc(CCO)cc1)C(C)(C)C` (centres undefined), the z-score is reported as 0.274 and 0.335. With `C=CCN(C(=O)C(c1cccs1)N(C(=O)/C=C\C(=O)O)c1c(Cl)cccc1CO)C(C)(C)C` (centres undefined) the z-score was -0.328 and 0.528. `C=CCN(CCCCC)C(=O)C1N(c2c(Cl)cccc2CO)C(=O)C2C(C(=O)O)C3C=CC21O3` (centres undefined) was tested, and the z-score was -0.554 and -0.2. `C=CCN(CCCC)C(=O)C(c1cccs1)N(CCOCCO)C(=O)/C=C\C(=O)O` (centres undefined) was tested, and the z-score was 0.465 and -0.0314. With `CCCCCN1CC=CC23O[C@@H]4C=CCCOC(=O)C4[C@H]2C(=O)N(C(C)CO)[C@@H]3C1=O` (some centres undefined) the z-score was 2.09 and 2.43. For `COC(=O)[C@H](C)NC(=O)CCC1CC(OC(=O)NCCc2ccc(F)cc2)CC2(CCCC(COC(=O)NCCCN3CCCC3=O)O2)O1` (some centres undefined), the z-score was -0.0138. For `COC(=O)C1=C(C)N(Cc2ccccc2)C2=C(C(C)=O)C[C@@](O)(C(=O)OC)C(=O)N2[C@@H]1c1ccccc1`, the z-score was 1 and 1.04. With `C=CCN(CCCCC)C(=O)C(c1cccs1)N(C(=O)/C=C\C(=O)O)c1c(Cl)cccc1CO` (centres undefined) the z-score was 0.212 and 0.29. `CC(C)CON=C1C[C@@H](O)[C@@H](O)[C@@H]2[C@@H]3C(=O)N(c4cccc(Oc5ccccc5)c4)C(=O)[C@@H]3CC[C@H]12` gave a z-score of -0.144. With `C=CCN(C(=O)C(c1cccs1)N(C(=O)/C=C\C(=O)O)C(C)(C)CO)c1ccc(OC)cc1` (centres undefined) the z-score was -0.126 and 0.853. `CCCNC(=O)OC[C@H]1O[C@H](CCON=C(C)CCN2CCc3nc(-c4ccccc4)c(-c4ccccc4)cc3C2)C=C[C@@H]1Oc1ccc(OC)cc1` was tested, and the z-score was -2.17. `C=CC[C@@H](O)c1ccc(O)c(F)c1` was tested, and the z-score was -0.436 and 0.271. `C=CCN(Cc1ccccc1)C(=O)C(c1cccs1)N(C(=O)/C=C\C(=O)O)c1c(Cl)cccc1CO` (centres undefined) was tested, and the z-score was 0.0528 and 0.284. `CC(C)[Si]1(C(C)C)OCc2cc(CCCc3cc4c(c(CCc5ccccc5)n3)[Si](C(C)C)(C(C)C)OC4)nc(CCc3ccccc3)c21` was tested, and the z-score was -2.98 and -0.0908. In the case of `COC(=O)[C@@]1(Cc2ccc(F)cc2)[C@H]2c3cc(C(=O)N4CCCC4)n(Cc4c(CO)[nH]cc(C)c4=O)c3C[C@H]2CN1C(=O)c1ccccc1`, the z-score is reported as -2.05 and -0.222. In the case of `C=CCN(C(=O)C1N(c2ccc(CCO)cc2)C(=O)C2C(C(=O)O)C3C=CC21O3)c1ccc(OC)cc1` (centres undefined), the z-score is reported as 2.64 and -0.701. For `C=CCN(C(=O)C1N(CCOCCO)C(=O)C2C(C(=O)O)C3C=CC21O3)C(C)(C)C` (centres undefined), the z-score was 1.19 and -0.295. In the case of `CCOC(=O)c1ccc(NC(=O)O[C@H]2[C@H](OC(=O)Nc3ccccc3)[C@H](OC(=O)Nc3ccccc3)[C@@H](OC)O[C@@H]2CO)cc1`, the z-score is reported as -0.195 and -0.355. With `CC(C)=NOCc1ccc(-c2cn([C@@H]3COC[C@H]3O)nn2)cc1` the z-score was -0.388. With `C[C@@H]1CC[C@H]2C(=O)O[C@H](CN=[N+]=[N-])CN2[C@H]1c1ccc(Br)cc1` the z-score was -0.124 and 0.779. `C=CCN1C(=O)[C@]2(O[C@H](CCn3cc(CCO)nn3)[C@@H]([Si](C)(C)c3ccc(OC)cc3)[C@@H]2C)c2cc(N3C(=O)c4cccc5cccc3c45)ccc21` was tested, and the z-score was -0.371 and -0.152. With `CC(CO)N1C(=O)[C@@H]2C3C(=O)OCCC=C[C@H]3OC23C=CCN(Cc2ccccc2)C(=O)[C@@H]13` (some centres undefined) the z-score was 2.15 and 2.85. With `C=CCN(C(=O)C1N(c2c(Cl)cccc2CO)C(=O)C2C(C(=O)O)C3C=CC21O3)C(C)(C)C` (centres undefined) the z-score was 0.788 and -0.335. For `O=C1C[C@]2(c3ccc([N+](=O)[O-])cc3)C(=O)N(Cc3ccccc3)c3cc(CO)ccc3[C@H]2N1C1CCCCC1`, the z-score was -0.416 and -0.385. In the case of `C[C@@H](ON=C1[C@H]2CCn3c(=O)n(-c4ccccc4)c(=O)n3[C@H]2[C@H](O)[C@@H]2O[C@H]12)c1cn([C@H](CO)Cc2ccccc2)nn1`, the z-score is reported as 0.259. In the case of `C=CCN(CCCC)C(=O)C1N(C(C)(C)CO)C(=O)C2C(C(=O)O)C3C=CC21O3` (centres undefined), the z-score is reported as 0.616 and 0.0892. For `COC(=O)[C@@]1(Cc2ccccc2)[C@H]2c3cc(C(=O)N(C)C)n(C[C@H](O)CO)c3C[C@H]2CN1C(=O)c1ccccc1`, the z-score was -4.08 and -0.292. `C[C@@H]1CN2[C@@H](CC[C@@H](C)[C@@H]2c2ccc(Br)cc2)C(=O)O1` was tested, and the z-score was 0.0337 and 0.614. In the case of `COC(=O)C1=C(C)N(Cc2ccccc2)[C@]23O[C@](C(=O)OC)(C(=O)N2[C@@H]1c1ccccc1)[C@@H](C(=O)OC)[C@H]3C(=O)OC`, the z-score is reported as 0.371 and 0.422. `C=CCN(Cc1ccccc1)C(=O)C1N(c2ccc(CCO)cc2)C(=O)C2C(C(=O)O)C3C=CC21O3` (centres undefined) was tested, and the z-score was 0.865 and 0.168. For `CCOC(=O)C[C@H]1[C@H](OC(=O)c2ccccc2-c2ccccc2)[C@@H](NC(=O)Cc2ccc(OC)cc2)c2cc(OCCCO)ccc2N1C(=O)c1ccc2ccccc2n1`, the z-score was 0.365 and 0.0653. In the case of `CC(C)CCN1CCc2nc(-c3ccccc3)c3c(c2C1)CO[C@@H](C)C3`, the z-score is reported as 0.427. `CCOC(=O)[C@@H]1CC=C2CC1C(=O)N1CCC[C@@H]1[C@H]2O[Si](C)(C)C(C)(C)C` (some centres undefined) was tested, and the z-score was -1.02 and -2.48. For `COC(=O)[C@@]1(Cc2ccc(OC)cc2)[C@H]2c3cc(C(=O)N(C)C)n(Cc4ccc(O)c(OC)c4)c3C[C@H]2CN1C(=O)c1ccccc1`, the z-score was -5.69 and -0.509. For `CO[C@H]1COC(=O)CC=C[C@H](C)[C@H](OC)COC(=O)[C@@H](C)COC(=O)CC=C[C@@H]1C`, the z-score was -0.26 and 0.25. For `CCOC(=O)C[C@H]1[C@H](OC(=O)c2ccccc2-c2ccccc2)[C@@H](NC(=O)c2ccccc2)c2cc(OCCCO)ccc2N1C(=O)c1ccc2ccccc2n1`, the z-score was 2.2 and 0.732. For `C=CCN(CCCC)C(=O)C1N(c2c(Cl)cccc2CO)C(=O)C2C(C(=O)O)C3C=CC21O3` (centres undefined), the z-score was -0.708 and 0.0892.
